Compounds with a hit are over-represented: about 0.47% of the library has one in this group of screens.
BioA inh – blocks M. tuberculosis BioA enzyme activity; purified M. tuberculosis BioA enzyme, plate reader; inhibition, % at 9.99 µM; actives 0.096% (n = 360,000); AID 602481; in the data active = inhibition above about 40%; inconclusive = no clear call, values can overlap the other calls
FadD28 FP inh – inhibitors of Mycobacterium tuberculosis FadD28 bisubstrate binding | inhibition, % at 12.5 µM | AID 588549 | actives 0.22% (n = 360,000) | FadD28 bisubstrate probe binding, fluorescence polarization; in the data active = inhibition above about 8.5%, passing the limit was not always enough; inconclusive = no clear call, values can overlap the other calls
Y pestis TopoI – inhibitors of Yersinia pestis topoisomerase I. AID 504884. activity, % at 10 µM. Y. pestis Topo-I cleavage product accumulation, plate reader. actives 0.064% (n = 360,000); in the data active = activity above about 50%, passing the limit was not always enough; inconclusive = no clear call, values can overlap the other calls
TcdB GH inh – blocks C. difficile toxin B glycohydrolase activity | P18177 | TcdB glycohydrolase enzymatic assay, plate reader | inhibition, % at 9.99 µM | actives 0.24% (n = 350,000) | AID 652162; in the data active = inhibition above about 10%
Large screens that a line does not name were inactive; ! = not active in a repeat.

Cc1ccc(OCCn2c(CCNC(=O)C(C)C)nc3ccccc32)cc1	none (no result: TcdB GH inh)
Fc1ccccc1Nc1n[nH]c(=S)s1	TcdB GH inh 10 (no result: BioA inh)
O=c1[nH][nH]c(C(F)(F)F)c1C=Nc1ccccc1	none (no result: TcdB GH inh)
COc1ccc(CC(=O)OCC(=O)Nc2ccc3c(c2)OCO3)cc1OC	none (no result: BioA inh)
CC(C)COC(=O)N(C)C[C@H]1OCc2cn(nn2)CCCC(=O)N([C@H](C)CO)C[C@@H]1C	none
COC(=O)c1sc2nc(SCc3cccc(Cl)c3)n(N)c(=O)c2c1C	none (no result: BioA inh)
CC(C)(C)c1ccc(C(=O)Nc2sc3c(c2C(=O)O)CCC3)cc1	FadD28 FP inh 14.1 (no result: BioA inh)
CCOC(=O)c1c(/N=C/N(C)C)sc(/C=N/Nc2ccccc2)c1-c1ccccc1Cl	none
CCN1CC(=O)Nc2cc(S(=O)(=O)N3CCOCC3)ccc21	none
COc1cccc(CNC(=O)c2cccnc2Sc2ccc(C)cc2C)c1	none
O=C1NC(=O)N(Cc2ccc(F)cc2)C(=O)/C1=C\c1ccoc1	FadD28 FP inh 11
COC(=O)CC1C(=O)NCCN1C(=O)c1ccc(S(=O)(=O)N2CCOCC2)cc1 (configuration not stated)	FadD28 FP inh 14
COc1ccccc1NC(=O)c1cc2ccc(O)cc2o/c1=N\O	FadD28 FP inh 18 (no result: TcdB GH inh)
COc1ccc2c3c(n(C)c2c1)[C@H](CO)N(Cc1ccc(Cl)cc1)CC31CCN(C(=O)NC(C)C)CC1	none (no result: BioA inh, FadD28 FP inh, Y pestis TopoI)
Cc1ccc(NC(=O)CNc2ccccc2N2CCCC2=O)cc1S(=O)(=O)N1CCCCC1	FadD28 FP inh 42
N#CCn1cnc2sc(-c3ccccc3)cc2c1=O	none (no result: BioA inh)
Cc1ccc(C(=O)Nc2ncc([N+](=O)[O-])s2)cc1	TcdB GH inh 21
O=C(NC(=S)NNS(=O)(=O)c1ccccc1)c1cccnc1	TcdB GH inh 10.8 (no result: BioA inh)
CC1CCCC(NC(=O)COC(=O)CSc2ccc3ccccc3c2)C1C (configuration not stated)	none (no result: BioA inh)
COc1ccc(NC(=O)Cn2cnc3sc(C)c(S(=O)(=O)N4CCOCC4)c3c2=O)c(OC)c1	TcdB GH inh 15
C/C(=N\NC(=O)c1ccccc1Cl)c1c(O)n(C2CCCCC2)c(=O)[nH]c1=O	none
CCc1noc(C)c1C(=O)Nc1cc(S(=O)(=O)N2CCOCC2)ccc1OC(C)C	FadD28 FP inh 16
CN1C(=O)C(c2nnc(Nc3cccc4ccccc34)s2)C2CC1(C)Oc1ccccc12 (configuration not stated)	TcdB GH inh 10.9 (no result: BioA inh)
Cc1cccc(-n2nnc(C(=O)NCc3ccccc3Cl)c2N)c1	TcdB GH inh 11
COc1ccc(Br)c(C(=O)NC2CCCC2)c1	none (no result: BioA inh)
Cc1cc(OC(=O)c2ccccc2Br)cc(=O)n1C	none (no result: TcdB GH inh)
O=C(c1cccs1)N1CCN(C(=O)C2CCCO2)CC1 (configuration not stated)	none (no result: TcdB GH inh)
Cc1cc(O)ccc1N=Cc1c(C(F)(F)F)[nH][nH]c1=O	TcdB GH inh 15.1 (no result: BioA inh)
COc1ccc(S(=O)(=O)/N=C2/NC(=O)/C(=C/c3ccco3)S2)cc1	FadD28 FP inh 20 (no result: BioA inh)
CNC(=O)C1Cc2c(-c3ccccc3Oc3ccccc3)ccnc2O1 (configuration not stated)	TcdB GH inh 13
N#Cc1ccc(-c2csc(NC(=O)c3ccc(N4C(=O)CCC4=O)cc3)n2)cc1	none
CC(C)(C)C(=O)Nc1ccc(C(=O)Nc2cccc(Oc3ccc(C(=O)O)c(C(=O)O)c3)c2)cc1	none
Cc1cc(NC(=O)CSc2cn(CCNC(=O)c3ccccc3)c3ccccc23)no1	none (no result: TcdB GH inh)
Cc1ccc(S(=O)(=O)N2CCC(=O)N(C(COCc3cccc(Cl)c3)C(C)C)CC2)cc1 (configuration not stated)	none
COc1cccc(CC(=O)OCC(=O)Nc2c(C)nn(-c3ccccc3)c2C)c1	TcdB GH inh 11
COc1cc2cc3c(N)c(C(=O)Nc4sc(C)c(C)c4C#N)sc3nc2cc1OC	FadD28 FP inh 11 (no result: TcdB GH inh)
O=C(O)c1ccc2c(c1)C1C=CCC1C(c1cc3c(cc1Br)OCO3)N2 (configuration not stated)	none (no result: BioA inh)
C[C@@H]1CN([C@@H](C)CO)C(=O)c2cc(C#CC(C)(C)O)cnc2O[C@H]1CN(C)C(=O)C1CCCCC1	none (no result: FadD28 FP inh, Y pestis TopoI, TcdB GH inh)
COc1ccc(C(=O)N2CCN(Cc3ccccc3)CC2)cc1[N+](=O)[O-]	none
CCOC(=O)[C@@H]1[C@H]2COc3ccc(Br)cc3[C@@H]2N2C(=O)N(c3cccc(F)c3)C(=O)[C@]12C	TcdB GH inh 11
CNC[C@H]1Oc2cc(C#Cc3ccc(F)cc3)ccc2S(=O)(=O)N([C@@H](C)CO)C[C@@H]1C	none (no result: FadD28 FP inh, Y pestis TopoI)
CC(=O)Nc1ccc(S(=O)(=O)N2CCCC(C(=O)O)C2)cc1 (configuration not stated)	TcdB GH inh 18 (no result: BioA inh)
Cc1ccc(C(=O)C=Cc2cccc(C)c2)cc1	none
COc1ccc(-c2cn[nH]c2-c2ccc(O)cc2O)cc1	TcdB GH inh 15
COc1ccc(S(=O)(=O)N2CCC[C@H]2C(=O)N2CCC[C@H]2C(=O)NCc2ccccc2)cc1C	none (no result: BioA inh, FadD28 FP inh, Y pestis TopoI)
CCn1c(SCC(=O)OC)nnc1-c1ccccc1	TcdB GH inh 19.7
CCCCCCCCCCCCC/C=C/[C@@H](O)[C@@H](N)CO	FadD28 FP inh 33
O=C(COc1c(Cl)cccc1Cl)Nc1ccccc1N1CCCC1	Y pestis TopoI 54
CCOC(=O)c1c(-c2ccc(C)o2)csc1NC(=S)NC(=O)c1ccccc1Br	none (no result: TcdB GH inh)
CCOC(=O)C1=C(COC(=O)c2cccc(Cl)c2)NC(=O)NC1C (configuration not stated)	none
C#CCOCCOCCOCCNc1nc(N2CCN(C(=O)CCCCCCCCCCNC(=O)[C@@H](CCSC)n3cc(CCO)nn3)CC2)nc(N2CCN(C(=O)CCCCCCCCCCNC(=O)[C@H]([C@@H](C)CC)n3cc(CCCCN=C(N)N)nn3)CC2)n1	FadD28 FP inh 11 (no result: TcdB GH inh)
C[C@@H]1CN([C@H](C)CO)C(=O)c2cc(NC(=O)Nc3ccc(C(F)(F)F)cc3)ccc2O[C@H]1CN(C)S(=O)(=O)c1cccs1	FadD28 FP inh 21
CN(C)c1ccc(/C=C/c2cccc[n+]2[O-])cc1	TcdB GH inh 13.2
COc1cc2c(cc1OC)CN(C(=O)c1cc3ccccc3oc1=O)CC2	none (no result: TcdB GH inh)
C[C@@H]1CN([C@@H](C)CO)C(=O)c2cccc(NS(=O)(=O)c3cccs3)c2O[C@H]1CN(C)C	none (no result: FadD28 FP inh, Y pestis TopoI)
Clc1ccc(CSC(Cn2ccnc2)c2ccc(Cl)cc2Cl)cc1 (configuration not stated)	Y pestis TopoI 57
COc1cc(-c2nnc(COC(=O)C3c4ccccc4Oc4ccccc43)o2)cc(OC)c1OC	none (no result: TcdB GH inh)
CCON1C(=O)CN(C(=O)OC)C1c1ccc(Cl)cc1Cl (configuration not stated)	none (no result: BioA inh, TcdB GH inh)
Cc1ccc(NC(=O)Cn2c(=O)oc3ccccc32)cc1C	none
CN1/C(=C\C=O)C(C)(C)c2ccccc21	none (no result: BioA inh)
CCOCC(=O)Nc1cc([N+](=O)[O-])ccc1C	none (no result: BioA inh, TcdB GH inh)
Cc1ccc(SCc2[nH]nc3c2C(c2ccc(C)o2)C(C#N)=C(N)O3)cc1 (configuration not stated)	none
Cc1ccc(NC2(C(N)=O)CCCC2)cc1	none
COc1ccc(C2=CC3=C(Br)C(=O)C(C)(OC(=O)c4ccco4)C(=O)C3=CO2)cc1 (configuration not stated)	FadD28 FP inh 10.2 (no result: TcdB GH inh)
COc1ccc(S(=O)(=O)N2CCC[C@H]2C(=O)N2CCC[C@H]2C(=O)NCc2ccncc2)cc1C	TcdB GH inh 10 (no result: BioA inh, FadD28 FP inh, Y pestis TopoI)
COc1ccc(C(=O)COC(=O)c2ccc(OC)c(OC)c2)cc1OC	TcdB GH inh 42

Screening data: PubChem BioAssay, Broad Institute
